RecA intein inh = inhibitors of M. tuberculosis RecA intein splicing. P9WHJ3. cell-free RecA intein splicing, fluorescence. inhibition, % (test concentration not listed). 290,000 compounds, 0.75% hits. AID 2221; in the data active = inhibition above about 30%;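 also: 0% = vehicle wells and 100% = reference inhibitor control wells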
GDH-TPI inh = GDH-TPI coupled enzyme inhibition counter-screen; inhibition, % at 4.8 µM; AID 588335; GDH-TPI coupled enzyme counterscreen, NADH absorbance; 360,000 compounds, 1.2% hits;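 also: 0% = DMSO wells and 100% = wells lacking the enzyme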
Mtb FBA inh = Mtb fructose-bisphosphate aldolase inhibition; P9WQA3; purified M. tuberculosis FBA, fluorescence read-out; inhibition, % at 1 µM; 360,000 compounds, 2.3% hits; AID 588726; in the data active = inhibition above about 27%;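 also: 0% = vehicle and 100% = reference inhibitor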
CCHFV vOTU inh = blocks the CCHF virus ovarian tumor domain protease; inhibition, % at 11.5 µM; CCHFV vOTU protease, Pep-AMC fluorescence; 370,000 compounds, 0.55% hits; also: 0% = vehicle wells with enzyme and 100% = no enzyme wells
* = called active by the depositor; i = inactive; . = no result given; + = active, no number. Rows were chosen to be rich in hits. Some 4.2% of all compounds tested hit in one or more screens of this group. Rule as the data show it, unless noted: active = inhibition above about 30%; inactive = the rest.

SMILES	RecA intein inh	GDH-TPI inh	Mtb FBA inh	CCHFV vOTU inh
C=CC(=O)Nc1cccc(Oc2ccnc3[nH]ccc23)c1	.	2	180*	.
C#CCN1CC(N(C)CCOC(=O)c2cc3ccccc3[nH]2)CS1(=O)=O (centres undefined)	.	.	.	-1
CCCc1[nH]nc2c1C(/C(C)=C/c1ccccc1)C(C#N)=C(N)O2 (centres undefined)	7	-3	-2	6
Cc1noc(/C=C/N(C)C)c1S(=O)(=O)N1CCCC(C(=O)NC2CCCCC2)C1 (centres undefined)	3	58*	-1	9
Cc1ccccc1NCC(=O)N=Nc1c(O)[nH]c2ccc([N+](=O)[O-])cc12	3	36*	-3	-2
O=c1cc(-c2ccccc2)[nH]n1-c1ccccc1	.	-3	3	25
CCCCNC(=O)OCCCN1CCC2(CCC(c3ccccc3)CC2)C1 (centres undefined)	.	.	.	0
Cc1nn(Cc2ccccc2)c(C)c1/C=N/NC(=O)c1ccccc1O	-6	36*	-1	8
Cc1cc(C)nc(SCc2cn3c(C)cccc3n2)n1	-5	1	2	-8
COc1ccc(-c2nc(C#N)c(NCCCN3CCOCC3)o2)cc1	0	11	149*	-41
COCc1cc(C)nc(N/N=C/c2ccc(-c3ccc(C(=O)O)c(Cl)c3)o2)c1C#N	-1	.	.	.
Cc1ccc(N=C2SC(C(=O)Nc3ccc(OC(F)(F)F)cc3)C(N)=C2C(=O)Nc2c(C)cc(C)cc2C)cc1 (centres undefined)	.	10	-3	30*
CN(c1ccccc1)c1ccc(/C=N/N2CCOCC2)cc1	-6	31*	0	11
Cc1c(C(c2ccc([N+](=O)[O-])cc2)c2c(C)n(C)n(-c3ccccc3)c2=O)c(=O)n(-c2ccccc2)n1C	1	7	-2	-2
Cn1c(=O)c2cc(NC(=O)NCCc3ccccc3)ccc2n1Cc1ccccc1	.	-4	127*	-126
Cc1ccccc1Cn1cc(CN2[C@@H](C)COc3cc(Br)ccc3S2(=O)=O)nn1	.	.	.	-5
C/C(=N\Nc1ccc(C(F)(F)F)cn1)c1ccncc1	1	56*	-2	-8
O=S(=O)(Nc1nc2ccccc2nc1NCc1ccco1)c1cccs1	1	32*	6	4
O=C(COC(=O)c1ccc(Br)c(S(=O)(=O)N2CCOCC2)c1)NC1CC1	.	2	2	-6
CCOC(=O)CNC(=O)c1ccccc1Br	0	3	+	-4
COc1ccc(-n2nc(N)c(C(N)=O)n2)cc1	-8	13	+	-187
CCCCC1Cc2[nH]c(=S)[nH]c(=O)c2C(C(C)C)O1 (centres undefined)	.	.	.	11
COCCCNC(=O)c1cc2c(=O)n3cccc(C)c3nc2n(C(C)C)c1=N	-408	-1	+	-3
O=C(c1ccc(N2CCN(C(=O)c3ccc(F)c(F)c3)CC2)cc1)c1cccc(F)c1	3	32*	-1	12
CCOc1ccc(-c2cc(C(=O)O)c3ccccc3n2)cc1	0	27	+	-125
SMILES	RecA intein inh	GDH-TPI inh	Mtb FBA inh	CCHFV vOTU inh
Clc1ccccc1C1Nc2cccc3cccc(c23)N1	6	14	2	2
CC(C)OC(=O)/C(=C/c1ccc2c(c1)c1ccccc1n2C)NC(=O)c1ccccc1	1	34*	0	-14
CC1=CC(=NOC(=O)/C=C/c2ccccc2)C=C(C)C1=O	4	9	-5	-6
Cc1cc(-c2ccccc2)c2c3c(cn2n1)c(=O)n(C)c(=O)n3C	-1	3	1	-4
O=C1Nc2ccccc2C1=Nc1ccc2[nH]c3ccccc3c2c1	.	18	41*	-50
Cc1cc(/C=C(\C#N)C(=O)O)c(C)n1CC(C)C	.	35*	2	3
CCc1cc(=O)n2[nH]c(C)c(-c3ccc(OC)cc3)c2n1	-1	-1	0	1
C=CCN1[C@H](C#N)[C@@H](c2ccc(C#Cc3cccnc3)cc2)[C@H]1CO	.	.	.	-4
Cc1ccc2c(c1)c1cccc3c1n2CCN3CCC(N)=O	-16	6	49*	.
Cc1c(P(=S)(c2ccccc2)c2ccccc2)[n+]2ccccc2n1CCc1ccccc1	.	8	-1	12
O=C(O)C1SCCN1S(=O)(=O)c1ccc(N=NN2CCOCC2)cc1 (centres undefined)	0	18	165*	6
O=C(NCCc1ccccc1)C1CC(=O)N(C2CCCCC2)C1 (centres undefined)	0	-5	-1	12
Cc1cc(C)c(S(=O)(=O)N2CCOC2CNC(=O)C(=O)NCc2ccncc2)c(C)c1 (centres undefined)	-2	11	4	-1
CCn1c(=S)sc2c(=O)[nH]c(SCC(=O)Nc3cc(OC)ccc3OC)nc21	-5	34*	-2	26
CCOC(=O)c1ccc(NC(=S)NCCc2ccc(OC)c(OC)c2)cc1	4	2	0	2
COC(=O)c1oc2ccccc2c1N	0	15	6	15
Cc1ccc2oc(=O)c3cc(C(=O)NCCCN4CCN(C)CC4)sc3c2c1	-2	22	14	-4
N#Cc1nc(-c2ccccc2Cl)oc1NCc1ccco1	7	9	9	-11
O=C1C(=O)N(CCO)C(c2ccc(Br)cc2)/C1=C(\O)c1ccccc1 (centres undefined)	-4	33*	2	1
CCCOc1ccc2c(C)c(CC(=O)OC)c(=O)oc2c1	-4	24	121*	-61
CC(CC(=O)Nc1ccc2c(c1)c(=O)n(C)n2Cc1ccc(F)cc1)c1ccccc1 (centres undefined)	.	2	130*	-85
CCO/C(C)=N/n1c2nc3ccccc3nc2c2c(=O)n(Cc3ccccc3Cl)c(C)nc21	0	33*	-4	5
CNC(=O)C1CCN(S(=O)(=O)c2c(C)noc2/C=C/N(C)C)CC1	0	35*	-4	10
COc1ccc(-c2cnnc(N/N=C/c3ccc(O)cc3)n2)cc1	-5	34*	1	5
Cc1ccc(C(=O)N/N=C/c2ccc(-c3ccccc3[N+](=O)[O-])o2)cn1	61*	24	2	29
SMILES	RecA intein inh	GDH-TPI inh	Mtb FBA inh	CCHFV vOTU inh
Cc1ncc([N+](=O)[O-])n1CCOC(=O)c1cc(Cl)cc(Cl)c1N	9	12	7	10
O=C(CN1CCOCC1)N/N=C/c1cccc2ccccc12	-2	22	-1	-3
O=C(Nc1ccc(Cl)c(Cl)c1)c1ccccc1	.	0	-1	2
N#Cc1c(NC(=O)c2ccccc2Cl)n(Cc2ccccc2)c2nc3ccccc3nc12	.	7	35*	101*
CSc1nc(N)c(C#N)c(-c2ccc(Cl)cc2)c1C#N	1	33*	4	5
CC(/C=C/c1ccccc1)=N\Nc1nc(-c2ccccc2)cs1	-1	32*	2	3
O=S(=O)(Cc1ccccc1)Nc1ccc(Br)cn1	-1	4	4	-15
CSc1nc(-c2ccc(Cl)cc2)nc(N)c1C#N	1	-3	0	-4

High-throughput results from PubChem BioAssay.
